In the library only some 20% were active in any assay of this set; here they are far more common.
Shiga inhibitor – Shiga toxin inhibition; Vero cells, Shiga toxin protein synthesis inhibition reporter; inhibition, % at 38.7 µM; 290,000 tested, 9.2% active; AID 2315; in the data active means inhibition mostly above about 28%, no sharp cut-off; inactive means mostly below about 43%; further: 0% is about no effect
Cycloheximide cs – affects cycloheximide protein synthesis inhibition readout, counter-screen; max response, %; 300,000 tested, 12% active; cell reporter, cycloheximide protein synthesis inhibition counterscreen; in the data active means max response mostly above about 13%, no sharp cut-off; inactive means mostly below about 14%; further: read at 38.3 µM for the half of the compounds with a filed dose; 0% is about no effect
HCMV antiviral – inhibitors of human cytomegalovirus | HFF cells, HCMV-luciferase reporter, 72 h; active compounds read low | activity change, negative = inhibition, % at 57.5 µM | 410,000 tested, 4.5% active | AID 1259415; in the data active means activity change below about -60%; inconclusive means no clear call, values can overlap the other calls; inactive means above about -39%; further: on the % scale 0 is the no-effect control and ±100 the full control effect
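Two compound doses tested in HFFs infected with HCMV-luciferase, MOI 1 PFU/cell, 72 h at 37C. Lysate luminescence read with OneGlo; data normalized against buffer-only and 10uM Salinomycin inhibitor controls.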
Pf growth 96h – P. falciparum growth inhibition at 96 hours; P. falciparum luciferase reporter growth, 96 h; Potency, µM (top dose mostly 28.7 µM), for inactives: top-dose activity change, negative = inhibition, usual class: inhibitors; 320,000 tested, 6.9% active; AID 504834; further: potency means the concentration at half of the fitted maximal effect; on the % scale 0 is the no-effect control and ±100 the full control effect
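Compounds incubated with erythrocytes infected by luciferase-expressing P. falciparum (2% hematocrit, 0.05% parasitemia final) for 96 hours, 37 C in 5% CO2. Growth inhibition scored as decreased luciferase luminescence.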
Pf growth 48h – inhibits P. falciparum growth in the first generation, 48 h; 310,000 tested, 5.9% active; Potency, µM (top dose mostly 28.7 µM), without a hit: at the highest dose activity change, negative = inhibition, actives largely listed as inhibitors; P. falciparum luciferase growth in erythrocytes, 48 h; further: potency means the concentration at half of the fitted maximal effect; on the % scale 0 is the no-effect control and ±100 the full control effect
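Cell-based growth assay: transgenic P. falciparum expressing firefly luciferase, cultured in red cells within RPMI 1640 containing 0.5% w/v Albumax, 24 mM bicarbonate and gentamycin. A drop in luciferase activity indicates inhibition.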
The depositor's hits bear a star; [ ] = dose if it differs, or a comment. Unless noted, the call rests on the fitted dose curve; in most records, active means well fitted inhibition curve with a large enough effect; inconclusive means small, poorly fitted or top-dose-only effect, or another doubt; inactive means no such curve, though single readings can be large or run the other way.

Results for O=C(O)CCCN=Cc1c(O)c2ccccc2oc1=O ?
Shiga inhibitor: -9; Cycloheximide cs: -1; HCMV antiviral: 34; Pf growth 96h: 10µM*; Pf growth 48h: 5%

How did COC(=O)C1=C(c2ccc(F)cc2OCc2ccccc2)C[C@@H]2CC[C@H]1N2C(=O)NCc1ccccc1OC do in these assays?
HCMV antiviral: 35; Pf growth 96h: inconclusive; Pf growth 48h: 6.6µM*

What do the screens show for `COc1ccccc1NC(=O)C1=C(C)NC2=C(C(=O)CC(c3ccc(OC)c(OC)c3)C2)C1c1coc2ccccc2c1=O` (stereo not drawn)?
Shiga inhibitor: 7; Cycloheximide cs: -2; HCMV antiviral: -28; Pf growth 96h: 0%; Pf growth 48h: 12µM*

Results for CCCCC(=O)N/N=C/c1sccc1C ?
Shiga inhibitor: -13; Cycloheximide cs: 9; HCMV antiviral: 83; Pf growth 96h: 59%; Pf growth 48h: 32%

How did COc1ccc(/C=N/NC(=O)CC#N)cc1Oc1nc(Cl)ncc1F do in these assays?
Shiga inhibitor: -7; Cycloheximide cs: -3; HCMV antiviral: -19; Pf growth 96h: 19%; Pf growth 48h: -18%

How did OC1(c2ccccc2)CCNC2CCCCC21 (stereo not drawn) do in these assays?
Shiga inhibitor: -6; Cycloheximide cs: -3; HCMV antiviral: -18; Pf growth 96h: 10µM*; Pf growth 48h: 30%

How did Cc1ccc(NC(=O)COc2ccccc2)cc1S(=O)(=O)N1CCCCC1 do in these assays?
HCMV antiviral: -15

Results for COc1cccc(CN(C)C(=O)C2CCC(=O)N(Cc3cccc(F)c3)C2)c1 (stereo not drawn) ?
Shiga inhibitor: -24; Cycloheximide cs: 1; HCMV antiviral: 7; Pf growth 96h: inconclusive; Pf growth 48h: -9%

Results for OCC1OC(n2cnc3c(NCc4ccco4)ncnc32)C(O)C1O (stereo not drawn) ?
HCMV antiviral: -81*

How did O=C(C1CCCCC1)N1C[C@@H](n2cc(-c3ccc(F)cc3)nn2)[C@H](O)C[C@@H]1c1ccc(Cl)cc1 do in these assays?
HCMV antiviral: 3

How did CN(CC1COc2ccccc2O1)C(=S)Nc1ccccc1F (stereo not drawn) do in these assays?
Shiga inhibitor: 25; Cycloheximide cs: 8; HCMV antiviral: -13; Pf growth 96h: -14%; Pf growth 48h: 6%

What do the screens show for `COc1ccccc1N1CCN(C(=O)c2cc3c(s2)CCCCC3)CC1`?
Shiga inhibitor: -20; Cycloheximide cs: 2; Pf growth 96h: inconclusive; Pf growth 48h: inconclusive

How did Cc1ccc(NC(=O)c2cc(C)nn2-c2ccccc2)cc1 do in these assays?
Shiga inhibitor: -12; Cycloheximide cs: -1; HCMV antiviral: -33; Pf growth 96h: 13µM*

What do the screens show for `COc1ccc(/C=N/NC(=O)CCSc2nc3ccccc3s2)cc1OC`?
Shiga inhibitor: 3; Cycloheximide cs: 0; HCMV antiviral: -7; Pf growth 96h: inconclusive; Pf growth 48h: -22%

Results for CCC(C)Sc1ccc([C@H]2N[C@@](Cc3ccccc3)(C(=O)OC)[C@H]3C(=O)N(CC)C(=O)[C@@H]23)cc1OC (stereo partly drawn) ?
HCMV antiviral: 3; Pf growth 96h: inconclusive; Pf growth 48h: 3.3µM*

What do the screens show for `CC1(C(=O)NCc2ccccc2)CSCC(=O)N1C1CCN(Cc2ccccc2)CC1` (stereo not drawn)?
HCMV antiviral: -27

How did C=CCOc1ccc(CNc2nccs2)cc1 do in these assays?
Shiga inhibitor: 55*; Cycloheximide cs: 22*; HCMV antiviral: 13; Pf growth 96h: inconclusive; Pf growth 48h: 78%

What do the screens show for `Cc1ccc(C)c(-c2nc(Cn3c(=O)cc(-c4ccccc4)c4c(C)nn(C)c43)c(C)o2)c1`?
HCMV antiviral: 2

What do the screens show for `CC(C)(C)OC(=O)N1CCC[C@@H]1C(=O)N1CCC(C(=O)O)CC1`?
Shiga inhibitor: -3; Cycloheximide cs: -1; HCMV antiviral: 14; Pf growth 96h: -16%; Pf growth 48h: 25%

Results for CCN(Cc1cc2cc(OC)ccc2[nH]c1=O)C(=O)c1ccncc1 ?
Shiga inhibitor: -3; Cycloheximide cs: -2; HCMV antiviral: 14; Pf growth 96h: 9.3µM*; Pf growth 48h: 9%

What do the screens show for `CN1CC(C(=O)c2ccccc2)C(C(=O)c2ccccc2)C1` (stereo not drawn)?
Shiga inhibitor: 112*; Cycloheximide cs: 55*; HCMV antiviral: 23; Pf growth 96h: 11%; Pf growth 48h: 60%

What do the screens show for `O=C(Nc1ccccn1)NC1CCS(=O)(=O)C1` (stereo not drawn)?
Shiga inhibitor: 0; Cycloheximide cs: -3; HCMV antiviral: -103*; Pf growth 96h: 10%; Pf growth 48h: 9%

How did Cc1cc(OCCCn2ccnc2)ccc1C(C)C do in these assays?
Shiga inhibitor: 17; Cycloheximide cs: 10; HCMV antiviral: -13; Pf growth 96h: -27%; Pf growth 48h: inconclusive

What do the screens show for `Cc1ccnc2c(N3C(=O)C4C5c6ccccc6C(c6ccccc65)C4C3=O)cccc12` (stereo not drawn)?
Shiga inhibitor: -15; Cycloheximide cs: 1; HCMV antiviral: inconclusive; Pf growth 96h: 5.2µM*; Pf growth 48h: inconclusive

What do the screens show for `COC(=O)CNC(=O)CNC(=O)c1nn(-c2ccc(OC)c(OC)c2)c(=O)c2ccccc12`?
Shiga inhibitor: -3; Cycloheximide cs: -3; HCMV antiviral: 8; Pf growth 96h: 28%; Pf growth 48h: 17%

What do the screens show for `C=CCn1c(SCC(=O)Nc2cccc3ccccc23)nc(O)c(CC)c1=O`?
Shiga inhibitor: -22; Cycloheximide cs: -9; HCMV antiviral: -9; Pf growth 96h: 9.3µM*

What do the screens show for `O=C(CCCN1C(=O)/C(=C/c2cccc(Br)c2)SC1=S)Nc1cccnc1`?
Shiga inhibitor: 29; Cycloheximide cs: 13; HCMV antiviral: -99*; Pf growth 96h: inconclusive; Pf growth 48h: -28%

What do the screens show for `CC1=NN(C(=O)c2ccc(Cn3nc(C)cc3C)o2)C(O)(C(F)(F)F)C1` (stereo not drawn)?
Shiga inhibitor: 9; Cycloheximide cs: -2; HCMV antiviral: 89; Pf growth 96h: 14%

What do the screens show for `Cc1cccc(OCc2n[nH]c(=S)n2Cc2ccccc2)c1`?
Shiga inhibitor: 1; Cycloheximide cs: 9; HCMV antiviral: 53; Pf growth 96h: 30%; Pf growth 48h: 9%

What do the screens show for `ONC(=NCc1ccccc1)c1ccccc1`?
HCMV antiviral: 12

Results for C(=N\c1nccs1)/c1cccnc1 ?
Shiga inhibitor: 19; Cycloheximide cs: -4; HCMV antiviral: -25; Pf growth 96h: inconclusive; Pf growth 48h: -3%

Results for CC(=O)N1CCCc2cc(S(=O)(=O)N3CCCC(C(=O)NCc4ccccc4)C3)ccc21 (stereo not drawn) ?
Shiga inhibitor: -8; Cycloheximide cs: 3; HCMV antiviral: 0; Pf growth 96h: inconclusive; Pf growth 48h: 0%

How did Cc1cc(=O)oc2c(C)c(OCC(=O)c3ccccc3)ccc12 do in these assays?
Shiga inhibitor: -4; Cycloheximide cs: -4; HCMV antiviral: -2; Pf growth 96h: 8%; Pf growth 48h: 36%

What do the screens show for `COc1ccc(NC(=O)CNC(=O)c2nn(-c3ccc(OC)cc3OC)c(=O)c3ccccc23)c(OC)c1`?
Shiga inhibitor: -4; Cycloheximide cs: 3; HCMV antiviral: -17; Pf growth 96h: 3.3µM*; Pf growth 48h: inconclusive

Screens: PubChem BioAssay, National Center for Advancing Translational Sciences (NCATS)
